Molecules are shown by their SMILES. The campaign covered roughly 64,000 compounds. About 2,200 (3.4%) were called active. Only a selection was taken, and actives are over-represented in it overall. Unmarked numbers belong to inactive results.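 The calls were made as follows: active = calcium fluorescence response, raw or row-and-column corrected B-score, differing from the plate sample mean either way at a set confidence level, mostly lower; inactive = the rest.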

Sequence of Muscarinic acetylcholine receptor M1 (Rattus norvegicus) (P08482 whole entry, looked up): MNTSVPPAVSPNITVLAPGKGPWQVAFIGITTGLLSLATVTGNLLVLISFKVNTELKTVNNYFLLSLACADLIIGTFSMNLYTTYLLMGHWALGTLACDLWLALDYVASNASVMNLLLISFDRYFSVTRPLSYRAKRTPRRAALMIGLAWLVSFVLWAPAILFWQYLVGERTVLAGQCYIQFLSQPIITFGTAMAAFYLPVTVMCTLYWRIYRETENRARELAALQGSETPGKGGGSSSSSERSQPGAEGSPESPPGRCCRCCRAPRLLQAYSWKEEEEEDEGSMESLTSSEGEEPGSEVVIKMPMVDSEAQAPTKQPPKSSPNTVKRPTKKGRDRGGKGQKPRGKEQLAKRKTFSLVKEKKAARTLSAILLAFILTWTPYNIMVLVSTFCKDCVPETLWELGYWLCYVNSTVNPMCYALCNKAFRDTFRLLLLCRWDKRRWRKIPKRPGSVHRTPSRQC

The assay addresses Muscarinic acetylcholine receptor M1 (Rattus norvegicus) (UniProt P08482). Nature of the assay: blocks the rat M1 muscarinic receptor response to acetylcholine (AID 628). The conditions noted are these: CHO-M1 cells, Fluo-4 calcium, ACh EC80 antagonist mode; at 10 µM; active compounds read low.
`COc1cccc(OCCOc2cccc(/C=N/n3cnnc3)c2)c1`: the B-score was -2.76 (active).

With `CCN(CCCCOC(=O)c1ccc(OC)c(OC)c1)C(C)Cc1ccc(OC)cc1` (stereo unspecified), the B-score was -14.7 (active).

As for `CC1CN(c2cc(=O)n(Cc3ccc(F)cc3)c(=O)[nH]2)CC(C)O1` (stereo unspecified), the B-score is -0.0281.

Regarding `CCCN(CCC)CCNC(=O)c1cc2c(C)nc3ccccc3c2o1`, the B-score was 0.00891.

Consider `COc1ccc(OCC(=O)OCCN(C)C)cc1`, for which the B-score was 0.389.

For `CCC(C(=O)OCCN(CC)CC)c1ccccc1` (stereo unspecified), the B-score was -11.7 (active).

As for `CCOC(=O)N1CCN(C(=O)C2CC(c3ccc(F)cc3)=NO2)CC1` (stereo unspecified), the B-score is 1.56.

For the compound `Cc1cccc(C)c1NC(=O)N1CC=C(n2c(=O)[nH]c3ccccc32)CC1`, the B-score is 0.257.

On to `Cc1nc2sc(C(c3ccco3)N3CCC4(CC3)OCCO4)c(O)n2n1` (stereo unspecified), for which the B-score is 0.231.

For `O=C(NCCC1=CCCCC1)C1CCN(Cc2cnn(-c3ccccc3)c2-n2cccc2)CC1`, the B-score is -1.39.

`CC(=NC1CCN(Cc2ccccc2)CC1)c1c(O)[nH]c(=O)[nH]c1=O`: the B-score is -1.22.

With `O=C(OCc1ccccc1F)c1ccc2c(c1)OCCO2`, the B-score was 0.0701.

For the compound `CC(C)(C)n1nnc(CCc2nnn(C(C)(C)C)n2)n1`, the B-score was 0.866.

For `C=CCn1c2ccccc2c2nnc(SC(CC)C(=O)Nc3nc(C)c(C(=O)OCC)s3)nc21` (stereo unspecified), the B-score is 0.9.

As for `COc1cccc(-c2cc3nc4c(c(N5CCC6(CC5)OCCO6)n3n2)CCCC4)c1`, the B-score is -0.0679.

As to `Cn1c(=O)c2c(nc(OCc3cccnc3)n2Cc2ccccc2)n(C)c1=O`, the B-score was -0.0901.

As for `COc1ccccc1NC(=O)C1=C(C)Nc2nnnn2C1c1cccc(Br)c1` (stereo unspecified), the B-score was 0.285.

With `CC(C)C1C2=C(CC(C)(C)CC2=O)ON1c1ccccc1` (stereo unspecified), the B-score was -0.269.

With `COc1ccc(C2C(C#N)=C(N)Oc3cc(N)ccc32)cc1OC` (stereo unspecified), the B-score is 0.645.

In the case of `O=S1(=O)CC(NCc2ccccc2)C(Nc2ccc(Cl)cc2)C1` (stereo unspecified), the B-score is -0.75.

In the case of `CCOc1ccccc1C1CC(c2ccccc2)Nc2nc(N)nn21` (stereo unspecified), the B-score was 0.59.

On to `CCCCOC(=O)c1[nH]c(C)c(C(=O)OC)c1C`, for which the B-score is 1.78 (active).

For the compound `COc1ccc(-n2nnnc2SCC(=O)c2ccc(OC)c(OC)c2)cc1`, the B-score was -0.785.

For the compound `CC(C)(C)n1nnnc1C(c1cccs1)N(Cc1cccnc1)CC1CCCO1` (stereo unspecified), the B-score is -5.58 (active).

With `O=C1CC(Cc2ccccc2)C(=O)N1c1ccc(Cl)cn1` (stereo unspecified), the B-score was -0.406.

As to `CN(C)CCNC(=O)C(C(=O)c1ccccc1)n1ccccc1=O` (stereo unspecified), the B-score was 0.0113.

For the compound `CCN1C(=O)c2cccc3c(N)ccc1c23`, the B-score is -0.102.

Take `O=C(CN1CCOCC1)Nc1c2c(nc3c1CCC3)CCC2`: the B-score was -0.251.

Take `COc1ccc(S(=O)(=O)Nc2ccc(S(=O)(=O)N3CCCCC3)cc2)cc1OC`: the B-score was 0.8.

Take `CC(C)NS(=O)(=O)c1ccc(NC(=O)c2cccnc2)cc1`: the B-score was 1.03.

For the compound `Cc1ccc(S(=O)(=O)Cn2nnnc2CN2CCN(Cc3ccc4c(c3)OCO4)CC2)cc1`, the B-score was -0.838.

Consider `Cc1ccc(-c2noc(CN3CCN(Cc4ccccc4)CC3)n2)cc1`, for which the B-score was -0.779.

For `C=CCNC(=O)C12CC3CC(C1)CC(C(=O)NCC=C)(C3)C2`, the B-score is 0.561.

As for `O=S(=O)(O)c1nc2ccccc2n1Cc1ccc(Cl)cc1Cl`, the B-score is 0.452.

In the case of `C1=C(N2CCOCC2)/C(=C/c2nc3ccccc3[nH]2)CC1`, the B-score was 0.998.

For `Cn1c(C(=O)NCCCN2CCN(c3cccc(Cl)c3)CC2)cc2c(=O)n(C)c3ccccc3c21`, the B-score is -1.91.

For the compound `CCOC(=O)C1(C(F)(F)F)N=C(N(C)C)OC(N(C)C)=N1`, the B-score is 0.0434.

As for `CCOc1ccc(C(=O)Nc2ccncc2)cc1`, the B-score is 0.109.

Consider `Cc1cccn2c(=O)c3cc(C(=O)N4COCC4(C)C)n(C)c3nc12`, for which the B-score was -0.585.

For the compound `COc1cc(OC)c(C(=O)NC2CC(C)(C)NC(C)(C)C2)cc1OC`, the B-score was -2.14 (active).

For the compound `Cc1ccc(-c2csc3nnc(SCC(=O)NCc4ccco4)n23)cc1`, the B-score is -10.4 (active).

On to `CCOC(=O)CSc1nnc(NC(=O)c2cccc(S(=O)(=O)N3CCCC3)c2)s1`, for which the B-score is 0.563.

For `COc1ccc(NC(C)=O)cc1NC(=O)CN1CCN(C2c3ccccc3-c3ccccc32)CC1`, the B-score is 0.0245.

As for `CS(=O)(=O)N(CC(=O)N1CCOCC1)c1ccc2c3c(cccc13)CC2`, the B-score was 0.0978.

Regarding `Cn1c(CCN2CCCCCC2)nc2cc(NC(=O)Nc3ccccc3)ccc21`, the B-score was -12.1 (active).

On to `Cc1ccc2nc(NC3=NCN(CCc4ccccc4)CN3)nc(C)c2c1`, for which the B-score was -5.98 (active).

Consider `CC(C)(CSc1nncn1/N=C/c1ccco1)NS(=O)(=O)c1ccc(Cl)cc1`, for which the B-score is -0.0125.

Take `CCOc1cccc(-c2nn3c(-c4ccccn4)nnc3s2)c1`: the B-score is -0.924.

On to `O=C(O)c1cc(S(=O)(=O)N2CCCCCC2)c(Cl)cc1Cl`, for which the B-score was -0.939.

In the case of `CCCCN=C(N)/C(C(=O)OCC)=C(\O)c1ccc(OC)cc1`, the B-score was 0.0185.

Take `O=C(NCCCCO)C(F)(F)C(F)(F)C(F)(F)C(=O)NCCCCO`: the B-score was 0.234.

In the case of `COc1ccc(N2C(=O)CC(N3CCC(C(N)=O)CC3)C2=O)cc1` (stereo unspecified), the B-score was -0.21.

Consider `CC(=O)c1c(N2CCOCC2)nc(=S)n(-c2cc(C)ccc2C)c1C`, for which the B-score was -0.429.

In the case of `CC(NC(=O)COc1ccccc1)C(=O)NC1=NCCS1` (stereo unspecified), the B-score was -0.755.

Turning to `Cc1ccc(C(C(=O)NC2CCCC2)N(Cc2ccco2)C(=O)CCC(=O)Nc2ccccn2)cc1` (stereo unspecified), the B-score is -0.0611.

In the case of `CCCN1CC=C2C(C#N)=C(N)C(C#N)(C#N)C(c3cc(OC)ccc3OC)C2C1` (stereo unspecified), the B-score is -2.33 (active).
